Results filed as inconclusive are left out.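 Rule for the calls, unless noted: active = GFP signal, as percent of the solvent control, above the screen mean plus 3 SD, about 149; inconclusive = no reading because the compound's own fluorescence upset strain identification; inactive = the rest.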
Test: TOR pathway RTG branch CIT2 reporter changes – S. cerevisiae, GFP fusion, multiplex flow cytometry, primary screen (AID 1870;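 active = percent response above a set limit, the screen-wide mean plus 3 SD, cut at about 130% in these data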;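 note: barcoded CIT2-GFP strain pooled with four other GFP strains with rapamycin as positive control; median GFP fluorescence per well over plate mean of DMSO wells so 100% = DMSO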)
Settings: S. cerevisiae CIT2-GFP expression, 3 h, at 10 µM, stronger effect = higher value

Percent response of DMSO control, inactive:
O=c1c(-c2ccccc2)c(O)c2cccc3c2n1CCC3 95.7%
COc1cc(CC(=O)NCCc2ccc(S(N)(=O)=O)cc2)cc(OC)c1OC 102%
CN(C)CCC(c1ccc(Cl)cc1)c1ccccn1 (centres undefined) 108%
Cc1ccc2nc(N=C(N)N)nc(C)c2c1 110%
CCn1c(N2CCN(CC(=O)c3c(C)n(C)c4ccc(OC)cc34)CC2)nc2c1c(=O)[nH]c(=O)n2C 97.8%
CC1(c2ccccc2)CC(C)(C)N2C(=O)C(=O)c3cccc1c32 (centres undefined) 99.6%
O=C(COc1cc(O)c2c(=O)c3ccccc3oc2c1)OCc1ccccc1 109%
C[N+](C)(C)CCOP(=O)([O-])OC[C@H](O)CO 105%
O=C(/C=C/Sc1ccccc1)c1ccccc1 100%
O=C1Cc2ccccc2C(c2ccccc2)N1 (centres undefined) 101%
Cc1ccc(NC(=O)CSc2nc(O)c(Cc3ccccc3)c(=O)n2-c2ccccc2)cc1 94.2%
COCCn1c(SCCOc2ccccc2)nc2ccccc2c1=O 103%
CC(=O)Oc1ccc2c(=O)c(Oc3ccccc3[N+](=O)[O-])coc2c1 111%
CCc1c(C(C)=O)oc2ccc3c(C)cc(=O)oc3c12 115%
COc1ccc(-c2[nH]ncc2CN(C)C(C)c2ccon2)c(OC)c1 (centres undefined) 106%
Cc1c(O)c(=O)ccn1C 103%
COc1ccc2cc(C(=O)Nc3ccc(S(N)(=O)=O)cc3)sc(=O)c2c1OC 114%
Cc1cnc(NC(=O)C2=C(O)c3ccccc3S(=O)(=O)N2C)s1 88.4%
O=C(O)c1ccc(N2C(=O)/C(=C\c3ccccc3)N=C2c2ccccc2)cc1 99.7%
O=C(CCC(=O)NCCO)NCCO 97.7%
CC(=O)O[C@H]1C[C@@]2(C)[C@@H](C[C@@H](O)[C@H]3[C@@]4(C)CC[C@@H](O)[C@@H](C)C4CC[C@@]32C)/C1=C(\CCC=C(C)C)C(=O)O (some centres undefined) 104%
O=C(c1cc2cc(Br)ccc2o1)N1CCCC1 97.6%
CCOc1ccc2nc(NC(=O)NC3CCCCC3)sc2c1 98.6%
O=C(/C=C/c1c[nH]c2ccccc12)c1cccc2ccccc12 92.9%

Test: TOR pathway LAP4-GFP level changes – S. cerevisiae, multiplex flow cytometry, primary screen (AID 1873)
Settings: S. cerevisiae LAP4-GFP expression, 3 h, at 10 µM, stronger effect = higher value

GFP response vs DMSO, inactive:
Cc1oc2cc(O)cc(O)c2c(=O)c1-c1ccc2c(c1)OCCCO2 128%
O=C(c1ccco1)N1CCCN(Cc2nc(-c3ccc4c(c3)OCO4)no2)CC1 98.6%
COc1ccc2nc(S(=O)Cc3ncc(C)c(OC)c3C)[nH]c2c1 (centres undefined) 95.9%
CSCCC(NC(C)=O)C(=O)Oc1ccc2c3c(c(=O)oc2c1)CCCC3 (centres undefined) 99.9%
CCOC(=O)C1NN=C(C(=O)c2ccccc2)C1c1ccc(Cl)cc1 (centres undefined) 93.7%
CSCCC(NC(=O)OC(C)(C)C)C(=O)Oc1ccc2c(=O)c(-c3ccc4c(c3)OCCO4)coc2c1 (centres undefined) 132%
COc1cc2c(cc1OC)/C(=C/c1ccc(Cl)cc1)C(=O)OC2 83.1%
COc1ccc(-c2coc3c(CN4CCOCC4)c(O)ccc3c2=O)cc1 93.7%
OCCC1CN(Cc2ccccc2-c2ccco2)CCN1C1CCCC1 (centres undefined) 110%
O=C(O)C1CCN(C(=O)COc2ccc3c4c(c(=O)oc3c2)CCC4)CC1 112%
Cc1ccc(C(=O)NCCNC(=O)c2ccccc2)cc1 98.3%
CC(=O)OCC(=O)[C@@]1(O)CC[C@H]2[C@@H]3CCC4=CC(=O)C=C[C@]4(C)[C@H]3[C@@H](O)C[C@@]21C 101%
CCCc1cc(C(N)=S)ccn1 91.4%
Cc1ccc(Cl)c(Nc2ccccc2C(=O)O)c1Cl 114%
COc1ccccc1/C=C/C(=O)OCCN1CCOCC1 79.8%
Fc1ccc(-c2cc(-c3ccccc3)nc(-n3cccn3)n2)cc1 97.2%
O=c1c(-c2ccccc2)c(O)c2cccc3c2n1CCC3 132%
COc1cc(CC(=O)NCCc2ccc(S(N)(=O)=O)cc2)cc(OC)c1OC 114%
CN(C)CCC(c1ccc(Cl)cc1)c1ccccn1 (centres undefined) 78.7%
Cc1ccc2nc(N=C(N)N)nc(C)c2c1 114%
CCn1c(N2CCN(CC(=O)c3c(C)n(C)c4ccc(OC)cc34)CC2)nc2c1c(=O)[nH]c(=O)n2C 91.4%
CC1(c2ccccc2)CC(C)(C)N2C(=O)C(=O)c3cccc1c32 (centres undefined) 81.1%
O=C(COc1cc(O)c2c(=O)c3ccccc3oc2c1)OCc1ccccc1 85.5%
C[N+](C)(C)CCOP(=O)([O-])OC[C@H](O)CO 108%
O=C(/C=C/Sc1ccccc1)c1ccccc1 112%
O=C1Cc2ccccc2C(c2ccccc2)N1 (centres undefined) 90.1%
Cc1ccc(NC(=O)CSc2nc(O)c(Cc3ccccc3)c(=O)n2-c2ccccc2)cc1 99.3%
COCCn1c(SCCOc2ccccc2)nc2ccccc2c1=O 103%
CC(=O)Oc1ccc2c(=O)c(Oc3ccccc3[N+](=O)[O-])coc2c1 78.7%
CCc1c(C(C)=O)oc2ccc3c(C)cc(=O)oc3c12 91.9%
COc1ccc(-c2[nH]ncc2CN(C)C(C)c2ccon2)c(OC)c1 (centres undefined) 78.7%
Cc1c(O)c(=O)ccn1C 76.5%
COc1ccc2cc(C(=O)Nc3ccc(S(N)(=O)=O)cc3)sc(=O)c2c1OC 79.8%
Cc1cnc(NC(=O)C2=C(O)c3ccccc3S(=O)(=O)N2C)s1 80.8%
O=C(O)c1ccc(N2C(=O)/C(=C\c3ccccc3)N=C2c2ccccc2)cc1 110%
O=C(CCC(=O)NCCO)NCCO 108%
CC(=O)O[C@H]1C[C@@]2(C)[C@@H](C[C@@H](O)[C@H]3[C@@]4(C)CC[C@@H](O)[C@@H](C)C4CC[C@@]32C)/C1=C(\CCC=C(C)C)C(=O)O (some centres undefined) 106%
O=C(c1cc2cc(Br)ccc2o1)N1CCCC1 139%
CCOc1ccc2nc(NC(=O)NC3CCCCC3)sc2c1 107%
O=C(/C=C/c1c[nH]c2ccccc12)c1cccc2ccccc12 132%

From PubChem BioAssay
